# Results taken from PubChem BioAssay (EPA / NIEHS).
# Activity calls are given as the source filed them. How the source made its calls: active means hit-call score of the fitted dose curve at least 0.9, where 1 is the maximum; inactive means score below 0.9.
# Assay: CCTE_Shafer_MEA_acute_burst_duration_mean: CCTE's Neural Acute Assay for Mean Burst Duration, Shafer Lab (AID 2284014)
# Protocol: CCTE_Shafer_MEA_acute assay is conducted using Axion Biosystems 48 well microelectrode array (MEA) plates and Maestro recording system. Each well of the MEA plate contains a grid of 16 microelectrodes embedded in the culture surface. Electrically active cells, such as neurons, can be cultured over the electrodes, and electrical activity in these cells can be recorded extracellularly. The spontaneous firing of neurons is captured from each electrode on a microsecond timescale providing both temporally and spatially precise data. […] The CCTE_Shafer_MEA_acute assay uses primary cultures of rat cortical neurons. As these cultures mature over time, neural networks develop functional activity and form cohesive networks in which electrical activity can be highly coordinated. Baseline 40-minute recordings are made on days post-plating 13 or 15, followed by a secondary 40-minute recording after chemical exposure.CCTE_Shafer_MEA_acute_burst_duration_mean is a component of the CCTE_Shafer_MEA_acute assay. It measures the average time from the first spike (action potential firing) to the last spike in a single-electrode burst (temporally-clustered group of spikes) during a recording in a microelectrode array (MEA) using Axion Biosystems Maestro 768 channel amplifier with the AxIS adaptive spike detector. The recordings before and after chemical treatment are used to calculate a percent change in the mean burst duration in each well.Data from the assay component CCTE_Shafer_MEA_acute_burst_duration_mean was analyzed into 1 assay endpoint. This assay endpoint, CCTE_Shafer_MEA_acute_burst_duration_mean, was analyzed in the negative analysis fitting direction relative to DMSO as the negative control and baseline of activity. Using a type of functional reporter, gain or loss-of-signal activity can be used to understand electrical activity.
# Spontaneous activity in the cortical cultures was recorded using an Axion Biosystems Maestro 768 channel amplifier and Axion Integrated Studios (AxIS) v1.8 (or later) software. The amplifier recorded from all channels simultaneously (gain = 1200 x; sampling rate = 12.5 kHz/channel): raw signals were filtered with a Butterworth band-pass filter (300-5000 Hz), which filters out slower local field potentials leaving only fast potentials, i.e., "spikes", arising from extracellular currents associated with action potentials (Pine 2006; Wheeler and Nam 2011). On-line spike detection of filtered signals was conducted with the AxIS adaptive spike detector, using a threshold of 8x the root mean squared (rms) noise on each channel. Any electrodes with rms noise levels greater than 5 uV were grounded (e.g., no data were recorded). Once grounded, an electrode was grounded for the duration of the experiment. All recordings were conducted at 37 C. Wells were deemed usable if on the day of the exposure >/= 10 electrodes were active (defined as >/= 5 spikes/min). On DIV 13 or 15, a minimum of three wells from one cortical culture preparation were treated with each compound (0.03-40 uM). Prior to recording baseline activity, each mwMEA plate was placed in the Maestro at 37 C and allowed to sit for 20 min while firing rates stabilized. Baseline activity (40 min) was recorded before the addition of each compound. An additional 40 min of spontaneous activity was recorded in the presence of each compound. Changes in network parameters relative to baseline were assessed following compound treatment.
SMILES,outcome,AC50
CCCCC(CC)COP(=O)(Oc1ccccc1)Oc1ccccc1 (stereo unspecified),inactive,–
[N-]=[N+]=[N-],inactive,–
COP(=O)(CCC(=O)NCO)OC,inactive,–
CC(Cl)(Cl)C(=O)O,inactive,–
ClC(Cl)(Cl)c1ccccc1,inactive,–
COCCOCCO,inactive,–
c1ccc2c(c1)Nc1ccccc1S2,–,34.9 µM (active)
O=C(O)C1C(C(=O)O)C2(Cl)C(Cl)=C(Cl)C1(Cl)C2(Cl)Cl (stereo unspecified),inactive,–
CCOc1ccc(C(C)(C)COCc2cccc(Oc3ccccc3)c2)cc1,inactive,–
CC(C)(C)c1ccccc1OP(=O)(Oc1ccccc1)Oc1ccccc1,inactive,–
CCOP(=S)(Oc1ccc([N+](=O)[O-])cc1)c1ccccc1 (stereo unspecified),inactive,–
CCC1(c2ccccc2)C(=O)N=C(O)NC1=O (stereo unspecified),inactive,–
ClC1=C(Cl)C2(Cl)C3C(Cl)C(Cl)CC3C1(Cl)C2(Cl)Cl (stereo unspecified),inactive,–
CCC(C)(C)c1ccc(O)cc1,inactive,–
Nc1ccc2ccccc2c1,inactive,–
Cc1ccc(N)cc1N,inactive,–
